In PubChem BioAssay (Tox21):
Records with an inconclusive call do not appear. Calls of active or inactive are those of the source. Calls come from the whole dose curve; as a rule, active = well fitted cell-killing curve with a large enough effect in the repeat runs; inconclusive = weak or mixed curves, or effect the other way; inactive = no such curve, though single readings can be large or run the other way.

test: qHTS assay to identify small molecule antagonists of the retinoid-related orphan receptor gamma (ROR-gamma) signaling pathway - cell viability counter screen (AID 1159520); conditions: Tet-on RORgamma CHO cells viability, ATP luminescence, 16 h; series mostly up to 92.4 µM; activity, negative = cytotoxicity: at the top concentration; note: nearly all actives have a fitted effect of over 50% in size
Description: U.S. Tox21 Program National Center for Advancing Translational Sciences [NCATS] NIH Chemical Genomics Center [NCGC] U.S. Environmental Protection Agency [EPA] National Institutes of Environmental Health Sciences [NIEHS] National Toxicology Program [NTP] U.S. Food and Drug Administration [FDA] Tox21 Assay Overview: Nuclear steroid hormone receptors are involved in many biological processes including inflammatory responses, cell proliferation, and apoptosis. Environmental factors or compounds disrupting these nuclear receptor pathways and gene expression may promote susceptibility to immunotoxicants and autoimmune diseases. One important group of these expression factors are the retinoid-related orphan receptors. To assess compounds that may interfere with the retinoid-related orphan receptor gamma (ROR-gamma) transcription factor, a cell-based luciferase assay was used. The CHO cell-based assay utilizes a TET-inducible ROR expression factor and ROR response element-LUC reporter gene. Reporter gene activity was induced using Doxycycline Hyclate and measured after 16 hr incubation. Tet-on ROR gamma CHO cells were used to screen against the Tox21 10K compound library for cytotoxicity by measuring the viability of the cells based on the quantitation of the ATP.
Tox21 Assay Protocol Summary: Tet-on ROR gamma CHO cells were dispensed at 1,000 cells in 4 uL of culture medium per well into white wall/solid bottom 1536-well plates using a Multidrop Combi (Thermo Scientific, Waltham, MA) dispenser. Following incubation at 37 C and 5% CO2 for 4 hr, 23 nL of compounds dissolved in DMSO, positive controls or DMSO only were transferred by a Pintool station (Kalypsys, San Diego, CA) and after 2 hr incubation at 37 C, one ul of 1 uM (final concentration) of Doxycycline Hyclate was added to all the wells by using a Flying Reagent Dispenser (FRD) (Aurora Discovery, San Diego, CA). After 16 hr incubation at 37 C and 5% CO2, 5 uL of CellTiter-Glo reagent (Promega Corporation, Madison, WI) was added to each assay plate using FRD. After 30 min incubation at room temperature, luminescence was quantified on a ViewLux plate reader (Perkin Elmer, Waltham, MA).
% is set by controls: 0 for no effect and ±100 for the full control effect; potency is the fitted concentration of half-maximal effect.

Structure (SMILES) | activity, negative = cytotoxicity | Potency
Nc1ccc2c(c1)Cc1ccccc1-2 | -6.7% (inactive) | 
Cc1ncc(C[n+]2csc(CCO)c2C)c(N)n1 | 6.61% (inactive) | 
CN(C1CCCCC1)C1CCCCC1 | -10.9% (inactive) | 
ClCc1ccccc1Cl | 2.73% (inactive) | 
c1ccc2c(c1)-c1cccc3cccc-2c13 |  | inactive
Oc1cccc(Cl)c1 | 0.169% (inactive) | 
O=C(O)C(F)(F)C(F)(F)C(F)(F)C(F)(F)C(F)(F)F | -0.455% (inactive) | 
C[C@]12C=CC3=C4CCC(=O)C=C4CC[C@H]3[C@@H]1CC[C@@H]2O |  | inactive
O=CC=O | 0.274% (inactive) | 
C[N+](C)(C)CC1CO1 (stereo not given) | 2.34% (inactive) | 
O=[N+]([O-])c1cc(Cl)c(Cl)cc1Cl | -10.5% (inactive) | 
O=C(CCl)CCl |  | 5.45 µM (active)
CCOC(=O)c1cn2nc(OP(=S)(OCC)OCC)cc2nc1C | -17.8% (inactive) | 
COC1=CC(=O)O[C@@H](/C=C/c2ccc3c(c2)OCO3)C1 | -8.87% (inactive) | 
Nc1c(Br)cc(Br)c2c1C(=O)c1ccccc1C2=O | -2.6% [at 19 µM] (inactive) | 
COc1ccccc1N1CCNCC1 | -0.582% [at 42.5 µM] (inactive) | 
O=C=NC1CCCCC1 | 14.1% (inactive) | 
O=C(O)CCCOc1ccc(Cl)cc1Cl |  | inactive
CCCCCCCCP(=O)(O)O | -15.9% (inactive) | 
COc1ccc2c(c1OC)C(=O)O[C@H]2[C@@H]1c2cc3c(cc2CCN1C)OCO3 | 4.83% [at 42.5 µM] (inactive) | 

Structure (SMILES) | activity, negative = cytotoxicity | Potency
CC(C)(C)N(NC(=O)c1ccc(Cl)cc1)C(=O)c1ccccc1 | -1.55% (inactive) | 
O=[N+]([O-])O[C@H]1CO[C@H]2[C@@H]1OC[C@H]2O[N+](=O)[O-] | 1.63% [at 42.5 µM] (inactive) | 
CCC(=O)O[C@@H]1C=C2CCC3C(CCC4(C)C3CC[C@@H]4OC(=O)CC)C2CC1 (stereo not given in full) | 0.694% [at 42.5 µM] (inactive) | 
O=C(O)c1cc(Cl)ccc1Cl | -14% (inactive) | 
NP(N)(=O)NC(=O)c1ccc(F)cc1 | 3.22% [at 42.5 µM] (inactive) | 
CC(Oc1cccc(Cl)c1)C(=O)O (stereo not given) | -1.16% (inactive) | 
Clc1ccc2ccccc2c1 | -18.4% (inactive) | 
CCCC[N+](CCCC)(CCCC)CCCC | 1.82% (inactive) | 
CC(C)(C#N)C(C)(C)C#N | 0.801% (inactive) | 
CC(C)(c1ccccc1)c1cc(-n2nc3ccccc3n2)c(O)c(C(C)(C)c2ccccc2)c1 | 8.46% [at 42.5 µM] (inactive) | 
O=S(=O)(c1ccccc1)c1ccccc1 | -0.207% (inactive) | 
CC[N+]1(C)CCCC(OC(=O)C(O)(c2ccccc2)c2ccccc2)C1 (stereo not given) | -3.55% [at 42.5 µM] (inactive) | 
CC(C)CCON=O | -3.76% (inactive) | 
CCCCCCCCCCCC[N+](C)(C)CCOc1ccccc1 |  | 61.1 µM (active)
O=S(=O)(Cl)Cl | 10.4% (inactive) | 
CCOc1cccc(C2(N3CCN(c4ccccc4)CC3)CCC(C)CC2)c1 (stereo not given) | -1.97% (inactive) | 
NC(=S)c1c(Cl)cccc1Cl | -19.5% (inactive) | 
CCC(C)Cl (stereo not given) | -13% (inactive) | 
O=C(NCNC(=O)NC1C(=O)NC(=O)N1CO)NC1C(=O)NC(=O)N1CO (stereo not given) | 2.4% (inactive) | 
O=C(NC(=O)c1cc(F)c(F)cc1Cl)Nc1cc(F)ccc1N1CCC(C(=O)O)CC1 | -1.63% [at 42.5 µM] (inactive) | 
